Values without a mark were called inactive. The source made the active and inactive calls.
These molecules were tested against Luciferin 4-monooxygenase (Photinus pyralis) (UniProt P08659) (assay: inhibition of purified Photinus pyralis luciferase – biochemical, luminescence, purified enzyme, 2006 set, primary screen (AID 1141;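 also: cell-free assay with purified firefly luciferase at 100 ng per well in PBS; test concentration not given here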)). Details: purified firefly luciferase, SteadyGlo luminescence, 30 min; higher = more signal, called active from +8 up or from −8 down.
Luciferin 4-monooxygenase (Photinus pyralis), sequence (P08659 whole entry, looked up): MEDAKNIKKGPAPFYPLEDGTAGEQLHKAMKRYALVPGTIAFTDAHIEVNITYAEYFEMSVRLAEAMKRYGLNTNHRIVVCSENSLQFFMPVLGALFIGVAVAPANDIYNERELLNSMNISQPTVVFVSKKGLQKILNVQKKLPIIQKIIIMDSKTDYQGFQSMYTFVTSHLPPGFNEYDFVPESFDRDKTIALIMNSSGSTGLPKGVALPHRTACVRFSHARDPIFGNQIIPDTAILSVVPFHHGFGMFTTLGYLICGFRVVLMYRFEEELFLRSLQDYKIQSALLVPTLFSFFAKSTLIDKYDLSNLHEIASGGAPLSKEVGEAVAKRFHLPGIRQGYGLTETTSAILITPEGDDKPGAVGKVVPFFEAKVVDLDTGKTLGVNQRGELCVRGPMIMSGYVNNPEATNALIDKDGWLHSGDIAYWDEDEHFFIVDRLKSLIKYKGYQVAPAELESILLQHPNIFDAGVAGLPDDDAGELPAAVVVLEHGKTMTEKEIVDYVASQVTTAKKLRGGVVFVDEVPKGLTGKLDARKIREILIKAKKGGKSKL

Row | Structure (SMILES) | z-score
1 | C=C(COC)/C(=C/C[C@H](OC(C)=O)c1ccc(CO)o1)c1cc(C(=O)OC)ccc1OC | -0.769
2 | O=C(NCCN1CCOCC1)C1N=C(c2ccc(OCCCO)cc2)N(c2ccccc2)O1 (stereo not given) | -8.16 (active)
3 | COCCOC(=O)N1C(=O)[C@@]2(c3cc(C#CCCO)ccc31)[C@H](C(=O)N1CCCCCCC1)[C@H]1C(=O)O[C@H](c3ccccc3)[C@H](c3ccccc3)N1[C@@H]2c1ccc(OCCO)cc1 | 0.242
4 | COc1cc(Br)cc(C(O)C2C=CC3C(=O)N(C)C(=O)C3N2N2CCCCC2)c1OC (stereo not given) | -0.141
5 | C=C(C)[C@@H]1CC=C(C(O)C2C=CC3C(=O)N(C)C(=O)C3N2Nc2ccccc2)CC1 (stereo not given in full) | 0.485
6 | O=C(N1CCCCC1)[C@]1(Cc2ccccc2)N=C(c2ccc(OCCCO)cc2)O[C@@H]1c1ccccc1 | -0.265
7 | CC(C)c1ccc(NN2C(C(O)c3ccc(B(O)O)cc3)C=CC3C(=O)N(c4ccccc4)C(=O)C32)cc1 (stereo not given) | -6.16
8 | C=CCNC(=O)[C@@H]1[C@H]2C(=O)O[C@H](c3ccccc3)[C@H](c3ccccc3)N2[C@H](c2ccccc2OCCO)[C@@]12C(=O)N(C(=O)OCCOC)c1ccccc12 | -0.549
9 | CC(C)C(O)C1C=CC2C(=O)N(c3ccccc3)C(=O)C2N1Nc1ccc([N+](=O)[O-])cc1 (stereo not given) | 1.18
10 | COC(=O)[C@@]1(Cc2ccc(OC)cc2)[C@@H]2C(=CC(=O)[C@H]2CC(=O)C(=O)N2CCCC2)CN1C(=O)c1ccccc1 | 0.826
11 | COC(=O)[C@@]1(Cc2ccc(OC)cc2)[C@H]2c3cc(C(=O)N(C)C)n(Cc4ccc(S(C)(=O)=O)cc4)c3C[C@H]2CN1C(=O)c1ccccc1 | 1.75
12 | COCCOC(=O)N1C(=O)[C@@]2(c3cc(C#CC4(O)CCCCCC4)ccc31)[C@H](c1ccc(OCCO)cc1)N1[C@H](c3ccccc3)[C@H](c3ccccc3)OC(=O)[C@H]1[C@@H]2C(=O)N1CCN(c2ncccn2)CC1 | -0.606
13 | COc1ccc(C#Cc2ccc3c(c2)[C@]2(C(=O)N3)[C@H](C(=O)Nc3nc4ccccc4s3)[C@H]3C(=O)O[C@H](c4ccccc4)[C@H](c4ccccc4)N3[C@@H]2c2ccc(O)cc2)cc1 | 0.0616
14 | OCCCC1=CC(c2cccs2)N(Cc2cc3c(cc2Br)OCO3)CC1 (stereo not given) | -0.0407
15 | CCN(CC)c1ccc(N2CC=CC34O[C@@H]5C=CCCOC(=O)C5[C@H]3C(=O)N(CCCCCCO)[C@@H]4C2=O)cc1 (stereo not given in full) | -4.35
16 | CCCCCN1CC=CC23O[C@@H]4/C=C\CCC(C)OC(=O)C4[C@H]2C(=O)N(C(C)CO)[C@@H]3C1=O (stereo not given in full) | -0.078
17 | CC(C)OC(=O)C=C1C[C@@H](c2ccccn2)O[C@@H](c2ccccn2)O1 | 0.633
18 | C=CCOC(=O)[C@H]1[C@@H]2C(=O)O[C@@H](c3ccccc3)[C@@H](c3ccccc3)N2[C@@H](c2ccc(OCCOC(=O)[C@@H]3C[C@@H]4C(=O)N[C@@H](CCCCNC(C)=O)C(=O)N4[C@@H]3c3ccc(O)cc3)cc2)[C@]12C(=O)Nc1ccccc12 | -0.907

Row | Structure (SMILES) | z-score
19 | Cc1nc2cc(Br)ccc2c(=O)o1 | 1.16
20 | C=CCOC(=O)[C@H]1[C@@H]2C(=O)O[C@@H](c3ccccc3)[C@@H](c3ccccc3)N2[C@@H](c2ccc(OCCOC(=O)[C@H]3C[C@H]4C(=O)N[C@@H](CCCCNC(C)=O)C(=O)N4[C@H]3c3ccc(O)cc3)cc2)[C@]12C(=O)Nc1ccc(I)cc12 | -2.16
21 | C=C[C@@H](COC(=O)OC(C)(C)C)N(Cc1ccc(OC)cc1)S(=O)(=O)c1ccc(Br)cc1 | -0.694
22 | COc1ccc([Si](C)(C)[C@H]2[C@H](CCO)O[C@@]3(C(=O)N(Cc4ccc(N(C=O)c5ccccc5)cc4)c4ccccc43)[C@@H]2C)cc1 | 0.221
23 | COCCOC(=O)N1C(=O)[C@@]2(c3cc(C#Cc4ccc(OC)cc4)ccc31)[C@H](c1ccc(OCCO)cc1)N1[C@H](c3ccccc3)[C@H](c3ccccc3)OC(=O)[C@H]1[C@@H]2C(=O)N1CCN(c2ncccn2)CC1 | -0.618
24 | COc1ccc(C#Cc2ccc3c(c2)[C@]2(C(=O)N3)[C@H](c3ccccc3OCCO)N3[C@H](c4ccccc4)[C@H](c4ccccc4)OC(=O)[C@H]3[C@@H]2C(=O)Nc2nc3ccccc3s2)cc1 | -1.36
25 | CCCC[C@@H]1C[C@H]1[C@@H](NC(=O)C(C)(C)C)c1ccc(C(F)(F)F)cc1 | -3.32
26 | COC(=O)C(CC#Cc1ccc2c(c1)[C@]1(C(=O)N2)[C@H](c2ccc(OCCO)cc2)N2[C@H](c3ccccc3)[C@H](c3ccccc3)OC(=O)[C@H]2[C@@H]1C(=O)Nc1nc2ccccc2s1)C(=O)OC | -0.877
27 | COc1ccc(CCNC(=O)[C@@]2(Sc3ccc(C)cc3)CC(=O)N(C(C)C)[C@@H]2c2ccc(CO)cc2I)cc1 | -0.436
28 | COC(=O)[C@@]1(Cc2ccc(F)cc2)[C@H]2c3cc(C(=O)N4CCCC4)n(Cc4ccc(S(C)(=O)=O)cc4)c3C[C@H]2CN1C(=O)c1ccccc1 | 1.18
29 | O=C1c2ccccc2[C@](Cc2ccccc2I)(C(=O)NCCN2CCOCC2)[C@H](c2ccc(CO)cc2)N1C1CCCCC1 | -0.147
30 | COC(=O)[C@@]1(CCS(=O)(=O)c2ccccc2)N=C(c2ccc(OCCCO)cc2)O[C@H]1c1ccccc1CN=[N+]=[N-] | -0.282
31 | COCCOC(=O)N1C(=O)[C@@]2(c3cc(C#CCNC(N)=O)ccc31)[C@H](C(=O)Nc1nc3ccccc3s1)[C@H]1C(=O)O[C@H](c3ccccc3)[C@H](c3ccccc3)N1[C@@H]2c1ccc(OCCO)cc1 | -2.41
32 | CC(C)NC(=O)[C@@H]1c2ccccc2C(=O)N(C2Cc3ccccc3C2)[C@H]1c1ccc(CO)cc1 | 0.668
33 | CC(C)=CCCC(C)=CC(O)C1C=CC2C(=O)N(C)C(=O)C2N1Nc1ccccc1 (stereo not given) | 0.15
34 | [N-]=[N+]=NCc1ccccc1C[C@]1(C(=O)N2CCCCC2)N=C(c2ccc(OCCCO)cc2)O[C@H]1c1ccccc1N=[N+]=[N-] | -9.69 (active)
35 | CCOC(=O)C[C@H]1[C@H](OC(=O)c2ccc(C(=O)c3ccccc3)cc2)[C@@H](NC(=O)CC(C)C)c2cc(OCCCO)ccc2N1C(=O)c1ccc2ccccc2n1 | 0.103

From PubChem BioAssay
